ATXN2 expr inh: Primary qHTS for Inhibitors of ATXN expression; 360,000 compounds, 0.72% hits; Potency, µM (titrated, usually from 57 µM), for inactives: top-dose activity change, negative = inhibition, hits mostly inhibitors; AID 1745845, 2022; HEK-293 ATXN2-luciferase reporter, luminescence, 24 h; further: on the % scale 0 is the no-effect control and ±100 the full control effect; nearly all actives have a fitted effect of over 55% in size
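ATXN2-luciferase reporter cells (luciferase flanked by upstream and downstream ATXN2 gene portions) were treated 24 h at 37 °C with compounds at up to 57 uM. SteadyGlo luminescence gave expression; GF-AFC fluorescence gave viability.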
A549 tox: Nrf2 qHTS screen for inhibitors: counterscreen for cytotoxicity; 390,000 compounds, 0.16% hits; Potency, µM (doses to about 46 µM), without a hit: at the top dose activity change, negative = cytotoxicity, hits mostly inhibitors; AID 504648, 2011; A549 ARE-Fluc cells, CellTiter-Fluor viability, 18-24 h; further: on the % scale 0 is the no-effect control and ±100 the full control effect
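A549 ARE-Fluc cells in 5% FBS OPTI-MEM, 5000 cells/well, rested 2 h then exposed to compounds in concentration-response for 18-24 h at 37 °C. Viability by CellTiter-Fluor fluorescence (Ex 405/Em 525) after 30 min; luciferase luminescence (BugLite, 15 min, RT) read afterwards.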
Nrf2 inh: Nrf2 qHTS screen for inhibitors. AID 504444, 2011. A549 ARE-Fluc reporter, luciferase luminescence, 18-24 h. Potency, µM (titrated, usually from 46 µM), for the others: top-dose activity change, negative = inhibition, most hits filed as inhibitors. 360,000 compounds, 2.1% hits; further: on the % scale 0 is the no-effect control and ±100 the full control effect; nearly all actives have a fitted effect of over 60% in size
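Reporter: ARE-Fluc in A549. Exposure: 18-24 h, 37 °C, 5% CO2, 5% FBS OPTI-MEM. Readouts: fluorescent cytotoxicity (CellTiter-Fluor), then luminescent Nrf2 signal after BugLite.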
Nrf2 activator: qHTS of Nrf2 Activators | AREc32 ARE-luciferase reporter (MCF7-derived line), luminescence, 24 h | Potency, µM (series often up to 46.1 µM), for the others: at the highest dose activation, hits mostly activators | 410,000 compounds, 0.31% hits | AID 624171, 2012; further: % of control where 0% means no effect; nearly all actives have a fitted effect of over 65% in size
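AREc32_Fluc, 1000 cells/well, OPTI-MEM + 5% FBS, o/n 37 deg C 5% CO2; 23 nL cpd by pin tool, 24 hr; Steady-Glo 30 min RT, luminescence.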
S2 tox: Viability Counterscreen for Primary qHTS for Inhibitors of ATXN expression. Potency, µM (top dose mostly 56.7 µM), most hits filed as cytotoxic. 400,000 compounds, 0.49% hits. S2 cells (HEK-293 line with an ATXN2-luciferase reporter) viability, CellTiter-Fluor protease fluorescence, 24 h. AID 651635, 2014; further: nearly all actives have a fitted effect of over 40% in size
Active calls of the source: *; i = inactive; u = inconclusive; x = not tested or not shown; [ ] = another dose, or the depositor's remark. In the library only some 2.9% were active in any assay of this set; here they are far more common. The call rests on the fitted dose curve; in most records, active means well fitted curve in the direction sought with a large enough effect; inconclusive means small, poorly fitted or top-dose-only effect, or another doubt; inactive means no such curve, though single readings can be large; an effect the other way counts as inactive or inconclusive. Potency means the concentration at half of the fitted maximal effect.

SMILES	ATXN2 expr inh	A549 tox	Nrf2 inh	Nrf2 activator	S2 tox
CNC(=O)c1cnn2c(C)cc(C)nc12	x	-11%	-25%	x	x
CCCc1ccc(C2C3=C(CC(C)(C)CC3=O)NC3=C2C(=O)c2ccccc23)cc1 (stereo unspecified)	u	u	8.2µM*	0%	x
Cc1cccc(NC(=S)NC(=O)c2cccs2)n1	43%	10%	x	u	i
CC(=O)c1ccc(NC(=O)C[n+]2ccc(N(C)C)cc2)cc1	-25%	0%	-43%	0%	i
CC1CCc2c(nc3ncnn3c2NCCc2ccccc2F)C1 (stereo unspecified)	-6%	u	3.3µM*	0%	i
C=C1[C@@H](O)[C@H](Cc2ccccc2)N(Cc2ccccc2Br)S1(=O)=O	20µM*	-1%	u	-3%	18µM*
COc1ccc(NC(=O)c2ccco2)c([N+](=O)[O-])c1	46%	-14%	3%	12%	i
COc1ccccc1NC1=C(Cl)C(=O)N(c2ccccc2)C1=O	6%	0%	0%	6%	i
Clc1ccc2[nH]c3c(N4CCC5(CC4)OCCO5)ncnc3c2c1	u	-17%	21µM*	4%	u
O=C(CN1C(=O)c2ccccc2S1(=O)=O)Nc1ncc(Cl)cc1Cl	5µM*	2%	u	-2%	i
C=CC1=C(C(=O)O)N2C(=O)[C@@H](NC(=O)C(=NO)c3csc(N)n3)[C@H]2SC1	6%	x	x	x	x
CC(C)(C)c1ccc(Cn2nnc3c(=O)[nH]c(C4CCCN(C(=O)Cc5cccs5)C4)nc32)cc1 (stereo unspecified)	-18%	2%[1.84 µM]	u	3%	i
O=C(Nc1nccs1)C1CC=CC2CCN(Cc3ccc(Cl)c(Cl)c3)C(=O)C21 (stereo unspecified)	x	0%	-5%	x	x
O=C(Nc1ccc(Oc2ccnc3[nH]ccc23)c(F)c1)c1cccn(-c2ccc(F)cc2)c1=O	-19%	x	x	x	x
CC1CC(C)CN(c2nc(NCc3ccco3)nc(N)c2[N+](=O)[O-])C1 (stereo unspecified)	-15%	-25%	23µM*	22%	i
CCc1nc(Nc2ccc(OC)c(OC)c2)c2nnn(Cc3ccccc3Cl)c2n1	-32%	u	10µM*	2%	i
O=C(OCn1ncc(Br)c(Br)c1=O)c1ccccc1Cl	7.9µM*	u	u	u	10µM*
COCc1c(C(=O)N2CCN(c3ccccc3)CC2)cnn1-c1nccc(-c2ccco2)n1	x	x	x	x	i
Cc1cccc(CNC(=O)c2c3n(c(C)cc2=O)-c2ccccc2SC(c2sccc2C)C3)n1 (stereo unspecified)	x	x	x	x	i
CC12CCC(O)CC1=CCC1C2CCC2(C)C(c3ccn[nH]3)CCC12 (stereo unspecified)	-37%	-8%	21µM*	3%	i
CCc1nc(SCC(=O)Nc2cc(OC)ccc2OC)c2c(C)c(C)sc2n1	-7%	-22%	15µM*	0%	i
CCC(C(=O)Nc1cc(OC)ccc1OC)n1nc(-c2ccccc2)c2c(c1=O)CCCC2 (stereo unspecified)	u	u	u	7%	u
O=C(NC(=S)Nc1cccc2cccnc12)c1cccs1	x	-3%	6%	8.9µM*	i
Cc1ccc(CNC(=S)NC2CCC(C(C)(C)C)CC2)cc1 (stereo unspecified)	-25%	-23%	21µM*	-2%	i
C=CS(=O)(=O)N(Cc1ccccc1Br)[C@H](CO)CC(C)C	u	1%	11%	u	32µM*
SMILES	ATXN2 expr inh	A549 tox	Nrf2 inh	Nrf2 activator	S2 tox
Cc1ccc(CC(=O)N2CCN(c3ccc([N+](=O)[O-])cc3)CC2)cc1	-29%	u	21µM*	2%	i
CCNC(=O)/C(C#N)=C/c1c(N(Cc2ccccc2)Cc2ccccc2)nc2ccccn2c1=O	1%	u	u	4%	i
COc1cc(CC(=O)Nc2cccc(S(=O)(=O)N(C)c3ccccc3)c2)cc(OC)c1OC	x	u	15µM*	5%	i
CCC(=O)C1=C(O)C(c2cccc(Oc3ccccc3)c2)CCC1=O (stereo unspecified)	x	u	15µM*	2%	i
Cc1nn(C)cc1CNc1nc(C)c(-c2ccn(CC3COc4ccccc4O3)n2)s1 (stereo unspecified)	x	x	x	x	i
O=C(C1CCC(Cn2c(=S)[nH]c3ccccc3c2=O)CC1)N1CCN(c2ccccn2)CC1 (stereo unspecified)	u	u	18µM*	0%	i
CCn1c(=O)c2c(nc(C=Cc3ccc(OC)c(OC)c3)n2C)n(CC)c1=O	u	x	x	x	i
COc1ccc(Cl)cc1NC(=O)CSc1nnc(C)n2c1cc1sccc12	x	8%	u	-1%	x
CCc1cccc(CC)c1NC(=S)NCCc1c(C)[nH]c2ccc(C)cc12	18µM*	-17%	16µM*	-2%	u
NC(=O)NC1N=C([O][Al])NC1=O (stereo unspecified)	-12%	x	x	x	i
C[C@H]1O[C@H](O[C@H]2[C@H](O)[C@@H](O)[C@@H](O[C@H]3[C@H](O)[C@@H](O)[C@H](O)O[C@@H]3CO)O[C@@H]2CO)[C@H](O)[C@@H](O)[C@@H]1N[C@H]1C=C(CO)[C@@H](O)[C@H](O)[C@H]1O	2%	x	x	x	i
CC1(C)OC(=O)C2(Cc3cc([N+](=O)[O-])ccc3N3CCCCCC32)C(=O)O1 (stereo unspecified)	x	-4%	2%	x	x
COc1ccc(OC)c(C(=O)N(C[C@H]2CC[C@@H]([C@@H]3CC[C@H](CO)O3)O2)C(C(=O)NC(C)(C)C)c2ccc(-c3ccccc3)cc2)c1 (stereo partly specified)	0%	u	26µM*	5%	i
COC(=O)/C=C/c1ccsc1NC(C)=O	1%	1%	18%	13µM*	i
CCN(c1cccc(C)c1)S(=O)(=O)c1ccc(N2CCCCS2(=O)=O)cc1	5%	7%	x	0%	i
Cc1ccc(Cc2c(-c3ccc(Cl)cc3)nc3cc(C)ccn23)cc1	1%	x	x	3%	u
CCOc1ccc(C(=O)CSc2nnc3cc(C)c4ccccc4n23)cc1	x	0%	3%	0%	x
COc1cccc(N2CCN(c3ncnc4c3cnn4-c3ccc(C)cc3C)CC2)c1	7.9µM*	u	18µM*	-5%	10µM*
CCOc1ccc2[nH]c3c(N4CCc5ccccc5C4)ncnc3c2c1	-64%	-26%	u	0%	u
CC(=O)Nc1cc(C(=O)N2CCCC(C)C2)cc2ncn(CCc3ccccn3)c12 (stereo unspecified)	x	x	x	x	i
O=C(N/N=C/c1cc(Cl)cc(Cl)c1O)c1ccncc1	x	-8%	9.2µM*	-1%	i
Cc1cc(NC(=O)c2ccc(Cn3nc(C)c(Br)c3C)o2)no1	u	5%	9%	3%	i
